# Source: PubChem BioAssay AID435019 (Southern Research Specialized Biocontainment Screening …, 2010)
# Hit rate of the full screen: of about 2,300 compounds, about 1,200 (52%) were called active. The rule behind the calls is not given here. The set was probably picked from earlier hits. Some of the results follow. Entries with a potency or affinity are not part of this list.
# Test: mammalian cell cytotoxicity, dose response, cytotoxicity control for M. tuberculosis inhibitor project (AID 435019);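 note: 0% = background wells and 100% = vehicle-treated cells; lower values mean fewer viable cells so more cytotoxicity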
# Settings: cytotoxicity counter-screen; series mostly up to 40 µM; viability: at the top concentration
row,Compound,viability
1,Cc1nc2scc(-c3cccs3)c2c(=O)n1-n1cccc1,94.5% (inactive)
2,O=C(O)/C=C/C(=O)Nc1ccc(-c2ccccc2)cc1,102% (inactive)
3,O=[N+]([O-])c1cc(C=Nc2ccc3ccccc3c2)ccc1Br,102% (inactive)
4,Cc1ccc(S(=O)(=O)CNC(=S)c2ccc3ccccc3c2)cc1,87% (inactive)
5,Cc1ccc(N2CCN(C(=O)c3cn(CC4CCCCC4)nn3)C(C)C2)cc1 (stereo not given),85.7% (inactive)
6,O=c1c2ccccc2nc(/C=C/c2ccccc2)n1-c1ccc(O)cc1,81.8% (inactive)
7,CCCC1CCC(C(=O)Nn2c(C)nc3ccccc3c2=O)CC1 (stereo not given),82.5% (inactive)
8,Cc1ccc2[nH]c(C(=O)NN=C3CCCCC3)c(-c3ccccc3)c2c1,88.9% (inactive)
9,CCc1cc(C(=O)Nc2ccc(C)cc2Br)cs1,92.9% (inactive)
10,C/C(=N\NC(=O)COc1ccc(C)cc1Br)c1cc([N+](=O)[O-])cs1,91.1% (inactive)
11,COc1ccccc1N1C(=O)NC(=O)/C(=C/c2ccc([N+](=O)[O-])s2)C1=O,92.6% (inactive)
12,Cc1cccc(CSc2nc3c(c(-c4cccs4)c2C#N)CN(C)CC3)c1,95.7% (inactive)
13,COc1cc(/C=N/NC(=O)COc2ccc(C)cc2)ccc1OC(=O)c1cccs1,99.4% (inactive)
14,CCCCCCOc1ccc(/C=C/C(=O)N2CCOCC2)cc1OC,87% (inactive)
15,CC[N+](C)(CC)CCCCOc1ccc2c(c1)C(=O)c1cc(OCCCC[N+](C)(CC)CC)ccc1-2,98.3% (inactive)
16,CCCOc1ccc(-c2cnc(SCC(N)=O)nc2N)cc1,94.2% (inactive)
17,O=C(/C=C/c1ccco1)Oc1ccc(C(=S)N2CCOCC2)cc1,92.7% (inactive)
18,COc1ccc(NC(=O)NC(C)C2CC3CCC2C3)cc1 (stereo not given),88.8% (inactive)
19,Nc1ccc(-c2nc3nc(N)nc(N)c3nc2-c2ccc(N)cc2)cc1,86.7% (inactive)
20,CN1CCN(C(=O)/C=C/c2cn(-c3ccccc3)nc2-c2ccc3c(c2)OCCO3)CC1,91.2% (inactive)
21,Cc1ccc(C(=O)COC(=O)C2CC(=O)N(c3nc(-c4ccccc4)cs3)C2)cc1C (stereo not given),87.5% (inactive)
22,CCCCCCCCCCCCCCCC(=O)NCCO,98.4% (inactive)
23,CCCCCCCCNC(=O)CCNC(=O)c1ccc(C(C)(C)C)cc1,83.2% (inactive)
24,CCc1ccc(NC(=O)c2ccc(C3SCC(=O)N3CCc3ccccc3)cc2)cc1 (stereo not given),91.9% (inactive)
25,O=C1N[C@@H](Cc2ccccc2)C(=O)N2[C@H]3Nc4ccccc4[C@@]3([C@]34C[C@H]5C(=O)N[C@@H](Cc6ccccc6)C(=O)N5[C@H]3Nc3ccccc34)C[C@@H]12,86.8% (inactive)
26,CCOC(=O)CSc1nc(C)c(C(=O)OCC)s1,97.8% (inactive)
27,Cc1cc(C2N=C(N)Nc3nc4ccccc4n32)c(C)n1-c1ccccc1Cl (stereo not given),90.1% (inactive)
28,CN1OC(COC(=O)c2ccc(Cl)cc2Cl)CC1c1ccccc1 (stereo not given),94.3% (inactive)

row,Compound,viability
1,CCC(C)Nc1nc2c(C)cccn2c(=O)c1C=Nc1ccc(OC)cc1 (stereo not given),91.5% (inactive)
2,CC(=O)O[C@H]1C[C@@]2(C)[C@@H](C[C@@H](O)[C@H]3[C@@]4(C)CC[C@@H](O)[C@@H](C)[C@@H]4CC[C@@]32C)/C1=C(\CCC=C(C)C)C(=O)O,99.3% (inactive)
3,CN(CCCC1CCCC1)C(=O)CCc1nnc(-c2ccccc2)o1,83.9% (inactive)
4,O=C(Nc1ccc2nsnc2c1)NC1CCCCC1,104% (inactive)
5,COC(=O)c1ccc(-c2ncc(-c3cccc4ccccc34)o2)cc1,95.6% (inactive)
6,COc1cc(C)c(/C=C/C(C)=C/C=C/C(C)=C/C(=O)O)c(C)c1C,88.1% (inactive)
7,CC1(C)OC(=O)C(=NNc2ccc(Cl)cc2)C(=O)O1,94.5% (inactive)
8,CCn1c(SCC(=O)OC2CCCCC2)nc2ccccc2c1=O,95.4% (inactive)
9,Cc1ccc(NC(=O)c2cnc(SCC(=O)NCC3CCCO3)n(C)c2=O)cc1C (stereo not given),90.9% (inactive)
10,Cn1c(CNc2nc(-c3ccccc3)cs2)nnc1SCC(=O)OC1CCCCC1,101% (inactive)
11,CCOc1ccc(NC(=S)Nc2cc(-c3ccccc3)[nH]n2)cc1,86.4% (inactive)
12,CCCc1ccc(NC(=O)C2CCN(c3cnccn3)CC2)cc1,95.8% (inactive)
13,CCCc1ncc(CN2CCCC(C(=O)Nc3ccc(-c4cccc(OC)c4)cc3)C2)cn1 (stereo not given),81.7% (inactive)
14,Cc1ccc(C)c(N2CCN(C(=O)c3ccc4nc(N5CCOCC5)sc4c3)CC2)c1,84.8% (inactive)
15,Cc1cc(C)c2nc(N3CCCC(C(=O)N4CCN(c5ncccn5)CC4)C3)sc2c1 (stereo not given),82.1% (inactive)
16,C[C@]12CCC(=O)C[C@@H]1CC[C@@H]1[C@@H]2CC[C@]2(C)C=CC[C@@H]12,92.2% (inactive)
17,NC(=O)N1CCC2(CC1)NC(=O)N(c1ccccc1)N2,91.9% (inactive)
18,Cc1cc(C)nc(-n2nc(C)cc2NC(=O)CN2CCC(C)CC2)n1,91.8% (inactive)
19,O=C(c1cc2cc(F)ccc2[nH]1)N(Cc1cccnc1)CC1CCCN(C2CCCCC2)C1 (stereo not given),84.5% (inactive)
20,CC1(CCc2ccccc2)NC(=S)N(c2ccc(Cl)cc2)N1 (stereo not given),89.4% (inactive)
21,COC(=O)CSc1nnc(CNc2ccc(Cl)cc2)n1-c1ccccc1,94.6% (inactive)
22,O=C(C[n+]1ccc(C(=O)N/N=C/c2ccc(O)cc2)cc1)c1ccccc1,103% (inactive)
23,COc1ccccc1-n1cc2c([N+](=O)[O-])cc([N+](=O)[O-])cc2n1,103% (inactive)
24,Nc1cc([N+](=O)[O-])cc2oc(-c3ccccc3)cc12,83.1% (inactive)
25,CCCCNc1nc(N(C)c2ccccc2)nc(-n2ccnc2)n1,85.3% (inactive)
26,COC(=O)c1ccc(CSc2nc3cc(Cl)ccc3o2)cc1,101% (inactive)
27,O=C(CSc1nc2cc(Cl)ccc2o1)c1cccs1,96.2% (inactive)
